NOMO-1 viab – STK33 inhibitor candidate reducing NOMO-1 cell viability; NOMO-1 AML viability, CellTiter-Glo luminescence, 72 h; inhibition, % (test concentration not listed); actives 7.5% (n = 37,000); AID 2330; in the data active means inhibition above about 80%
STK33 kin inh – blocks human STK33 kinase activity; Q9BYT3; ADP-Glo luminescence, MBP substrate; inhibition, % at 12.5 µM; actives 0.44% (n = 27,000); in the data active means inhibition above about 20%
Target sequence (Q9BYT3 whole entry, looked up): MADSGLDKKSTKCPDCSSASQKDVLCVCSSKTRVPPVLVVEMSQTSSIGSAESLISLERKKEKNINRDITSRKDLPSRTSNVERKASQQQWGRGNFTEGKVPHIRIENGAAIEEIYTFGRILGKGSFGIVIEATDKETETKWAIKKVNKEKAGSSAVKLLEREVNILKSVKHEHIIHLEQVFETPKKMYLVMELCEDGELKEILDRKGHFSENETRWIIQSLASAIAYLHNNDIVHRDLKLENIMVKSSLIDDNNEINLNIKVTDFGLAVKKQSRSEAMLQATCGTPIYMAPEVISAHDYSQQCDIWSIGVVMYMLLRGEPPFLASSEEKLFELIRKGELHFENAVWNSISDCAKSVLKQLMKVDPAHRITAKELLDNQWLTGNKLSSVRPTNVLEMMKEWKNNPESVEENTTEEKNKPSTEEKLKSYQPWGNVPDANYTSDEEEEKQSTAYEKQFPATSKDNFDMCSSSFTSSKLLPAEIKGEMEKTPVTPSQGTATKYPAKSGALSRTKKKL
PD-1 reversal – reversal of PD-1 mediated T-cell inhibition. primary human CD4 T cells, PD-L1 beads, CellTiter-Glo 96 h. activation, % (test concentration not listed). 29,000 tested, under 10 active. AID 2316; call rule not given here;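 further: 0% = median vehicle wells and 100% = positive control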
Starred values were filed as active, the others as inactive; ? = inconclusive; · = not tested or not shown. This is one part of a sample in which hits are shown more often than they occur.

SMILES	NOMO-1 viab	STK33 kin inh	PD-1 reversal
Nc1nc(N(Cc2ccccc2)Cc2ccccc2)nc(C(F)(F)F)n1	120*	·	0
C[C@H](CO)N1C[C@H](C)[C@H](CN(C)C)Oc2ccc(NS(=O)(=O)c3ccc(Cl)cc3)cc2C1=O	-4	·	·
C[C@H](CO)N1C[C@H](C)[C@H](CN(C)Cc2ccc(Oc3ccccc3)cc2)Oc2ccc(NS(=O)(=O)c3ccc(F)cc3)cc2C1=O	13	0	1
C[C@@H]1CN([C@H](C)CO)C(=O)Cc2cc(NC(=O)NC3CCCCC3)ccc2O[C@@H]1CN(C)Cc1ccncc1	10	·	-1
CC[C@H]1OC(=O)[C@H](C)[C@@H](OC2C[C@@](C)(OC)[C@@H](O)[C@H](C)O2)[C@H](C)[C@@H](O[C@@H]2O[C@H](C)C[C@H](N(C)C)[C@H]2O)[C@](C)(O)C[C@@H](C)/C(=N\OCOCCOC)[C@H](C)[C@@H](O)[C@]1(C)O (stereo not given in full)	14	-1	3
COc1ccccc1NC(=O)N(C)C[C@H]1OCc2cn(nn2)CCCC(=O)N([C@H](C)CO)C[C@@H]1C	·	0	·
Cc1cccc(NC(c2ccc([N+](=O)[O-])cc2)c2ccc3ccc(C)nc3c2O)n1 (stereo not given)	112*	1	·
C[C@@H]1CN([C@H](C)CO)C(=O)c2cc(NC(=O)Cc3cn(C)c4ccccc34)ccc2O[C@H]1CN(C)Cc1ccc(-c2ccccc2)cc1	96*	·	-4
C[C@@H]1CN([C@@H](C)CO)C(=O)c2cccc(NC(=O)Nc3ccc4c(c3)OCO4)c2O[C@@H]1CN(C)Cc1ccc2c(c1)OCO2	29	·	-1
CC(=O)c1ccc(NC(=O)CN(C)S(=O)(=O)c2ccccc2)cc1	-12	-2	·
COC(=O)c1cccc(C(=O)Nc2ccc(F)cc2)n1	?	·	1
C[C@@H]1CCCCO[C@@H](CN(C)S(=O)(=O)c2cccs2)[C@@H](C)CN([C@H](C)CO)C(=O)c2cc(NC(=O)c3ccccc3)ccc2O1	40	?	-6
CSC1=N/C(=C\c2ccc(Cl)cc2)C(=O)N1CCc1c[nH]c2ccccc12	85*	·	-1
C[C@@H]1CN([C@H](C)CO)C(=O)c2cccc(NC(=O)C3CCOCC3)c2O[C@@H]1CN(C)S(=O)(=O)c1cn(C)cn1	3	·	4
C[C@H](CO)N1C[C@H](C)[C@H](CN(C)Cc2ccc(C(=O)O)cc2)Oc2ccc(NS(=O)(=O)c3ccc(F)cc3)cc2CC1=O	-4	0	·
O=C(NCCNc1ccc(C(F)(F)F)cc1[N+](=O)[O-])c1ccc(F)cc1	18	-3	-2
COc1ccc(S(=O)(=O)Nc2ccc3c(c2)C(=O)N([C@@H](C)CO)C[C@H](C)[C@@H](CN(C)Cc2ccc(Oc4ccccc4)cc2)O3)cc1	71	2	0
Cc1ccc(NC(=O)COc2ccccc2)c(NC(=O)c2ccc(Cl)cc2)c1	12	1	2
C[C@@H]1CN([C@H](C)CO)C(=O)Cc2cc(NC(=O)Cc3cn(C)c4ccccc34)ccc2O[C@@H]1CN(C)Cc1ccc(C(=O)Nc2ccccc2N)cc1	77	·	-2
COc1ccc(C(O)CNC(=O)/C=C/c2ccccc2)cc1 (stereo not given)	112*	-2	0
C[C@H]1CN([C@@H](C)CO)C(=O)c2cc(NC(=O)C3CCCCC3)ccc2O[C@@H]1CN(C)Cc1ccc(Oc2ccccc2)cc1	21	-1	-5
O=C(CCc1ccc(O)cc1)CC(O)CCc1ccc(O)c(O)c1 (stereo not given)	85*	0	1
Cc1ccc(S(=O)(=O)Nc2ccc3c(c2)CC(=O)N([C@H](C)CO)C[C@@H](C)[C@@H](CN(C)C(=O)NC(C)C)O3)cc1	-13	-3	·
Cc1noc(C)c1S(=O)(=O)Nc1ccc2c(c1)CC(=O)N([C@@H](C)CO)C[C@H](C)[C@H](CN(C)Cc1ccc(Cl)c(Cl)c1)O2	?	4	-4
COc1ccc(CN2C(=O)C(O)(CC(=O)c3ccc(Cl)s3)c3ccccc32)cc1OC (stereo not given)	109*	1	·
SMILES	NOMO-1 viab	STK33 kin inh	PD-1 reversal
C[C@H]1CN([C@@H](C)CO)C(=O)Cc2cc(NC(=O)Nc3ccc(C(F)(F)F)cc3)ccc2O[C@H]1CN(C)C(=O)Nc1ccc2c(c1)OCO2	2	-6	-2
Cc1noc(C)c1NC(=O)N(C)C[C@@H]1Oc2c(NC(=O)Nc3ccc(C(F)(F)F)cc3)cccc2C(=O)N([C@H](C)CO)C[C@@H]1C	40	·	·
C[C@@H]1CN([C@H](C)CO)C(=O)c2cccc(NC(=O)NC3CCCCC3)c2O[C@@H]1CN(C)Cc1ccccc1	20	·	·
C[C@H](CO)N1C[C@H](C)[C@H](CN(C)Cc2ccc(C(F)(F)F)cc2)Oc2ccc(NC(=O)Nc3ccc(C(F)(F)F)cc3)cc2C1=O	39	-1	2
C=CC1(C)C[C@H](OC(=O)C(C)CO)[C@H]2C(=C)C(=O)O[C@@H]2C1C(=C)CO (stereo not given in full)	115*	-6	-8
C[C@H]1CN([C@@H](C)CO)C(=O)Cc2cc(NC(=O)Nc3cccc4ccccc34)ccc2O[C@H]1CN(C)Cc1ccc(Cl)c(Cl)c1	88*	-4	-1
C[C@@H]1CN([C@H](C)CO)C(=O)c2cccc(NC(=O)Nc3ccccc3)c2O[C@H]1CN(C)Cc1ccc(C(=O)O)cc1	-3	·	·
COc1ccc(CN(C)C[C@H]2Oc3c(NS(=O)(=O)c4ccc(C)cc4)cccc3C(=O)N([C@H](C)CO)C[C@@H]2C)cc1	8	·	1
COc1ccc(S(=O)(=O)N(C)C[C@H]2Oc3c(NC(=O)c4cnccn4)cccc3C(=O)N([C@H](C)CO)C[C@@H]2C)cc1	14	·	1
C[C@H]1CN([C@@H](C)CO)C(=O)Cc2cc(NC(=O)Nc3ccc(C(F)(F)F)cc3)ccc2O[C@H]1CN(C)Cc1ccc(Cl)c(Cl)c1	136*	-1	-17
Nc1cc(=O)nc(SCC(=O)N(c2ccccc2)c2ccccc2)n1-c1ccccc1	-9	9	1
C[C@H]1CN([C@@H](C)CO)C(=O)c2cc(NS(=O)(=O)c3ccc(Cl)cc3)ccc2O[C@@H]1CN(C)Cc1ccc(C(F)(F)F)cc1	111*	5	-6
C[C@H](CO)N1C[C@H](C)[C@@H](CN(C)Cc2ccc(C(F)(F)F)cc2)Oc2c(NC(=O)Nc3ccccc3)cccc2C1=O	93*	·	·
C=C(CO)C(=O)O[C@H]1C[C@@]23O[C@@H]2CC/C(=C/[C@H]2OC(=O)C(=C)[C@H]12)CO[C@@H]3O	103*	-1	-1
C[C@@H]1CN([C@@H](C)CO)C(=O)c2cc(NC(=O)C3CC3)ccc2O[C@H]1CN(C)CC1CCCCC1	10	·	0
COc1ccc(CN2C(=O)C(O)(CC(=O)c3c(C)coc3C)c3ccccc32)cc1OC (stereo not given)	50	1	·
C[C@H]1CN([C@@H](C)CO)C(=O)c2cccc(NC(=O)Nc3ccc(C(F)(F)F)cc3)c2O[C@H]1CN(C)Cc1ccncc1	-4	·	·
COc1ccccc1NC(=O)C(Cc1ccccc1)N1C(=O)C2C3C=CC(C3)C2C1=O (stereo not given)	47	2	-1
CNC(=O)Nc1nc2cccnc2s1	31	12	0
O=C(Nc1ccc(I)cc1C(=O)NCc1cccnc1)c1ccc(Cl)cc1Cl	-5	3	0
COc1ccccc1C1CCN(Cc2cccc3ccccc23)CC1	100*	0	-7
Cc1noc(C)c1NC(=O)Nc1ccc2c(c1)C(=O)N([C@H](C)CO)C[C@H](C)[C@H](CN(C)CC1CCCCC1)O2	5	0	0
Cn1c(SCC(=O)Nc2ccc(Oc3ccccc3)cc2)nnc1-c1ccncc1	38	-1	·
CC1CC(NC(=S)NCc2csc3ccccc23)CC(C)(C)C1 (stereo not given)	109*	·	-2
C=C1C(=O)O[C@H]2[C@H]1[C@@H](OC(=O)/C(C)=C\C)C(OC(C)=O)/C(C(=O)OC)=C\CC[C@@]1(C)O[C@H]21 (stereo not given in full)	109*	2	-13
C=C1C(=O)O[C@H]2[C@H]1[C@@H](OC(=O)C(C)CO)C[C@@]1(C)[C@H](O)CCC(=O)[C@H]21 (stereo not given in full)	·	-3	·

Compound activity (PubChem)
